PubChem BioAssay (NCATS)
Results filed as inconclusive are left out. Unmarked numbers belong to inactive results. The source made the active and inactive calls. Calls follow the shape of the dose curve; as a rule, active = well fitted cell-killing curve with a large enough effect; inconclusive = small, poorly fitted or top-dose-only effect, or effect the other way; inactive = no such curve, though single readings can be large or run the other way.

Assay: Quantitative High-Throughput drug screen in 47 multiple myeloma cell lines against the NCATS MIPE library collection: VP6_DJ cell viability assay (AID 1919867); also: nearly all actives have a fitted effect of over 40% in size
Conditions: ATP luminescence, 48 h; series mostly up to 45.8 µM; viability (% of DMSO): at the top concentration
Method in brief: (§1)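 500 cells/well per myeloma line exposed to pinned MIPE 4.0 compounds for 48 h at 37 °C, 5% CO2. Viability read as ATP by CellTiter-Glo luminescence, normalised to DMSO-only (100%) and media-only (0%) wells.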
Potency is read from the fitted curve at half-maximal effect.

| Structure (SMILES) | viability (% of DMSO) [%] | Potency |
| --- | --- | --- |
| CC(=O)OCC1=C(C(=O)O)N2C(=O)[C@@H](N)[C@@H]2SC1 | 156 | – |
| Cc1c(C(=O)c2cccc3ccccc23)c2cccc3c2n1[C@H](CN1CCOCC1)CO3 | 124 | – |
| CCOC(=O)c1c(C(C#N)=CN)c2ccc(Cl)c(Cl)c2n1C | 79.9 | – |
| COC1=C[C@@H]2[C@@H]3Cc4ccc(OC)c(O)c4[C@]2(CCN3C)CC1=O | – | 2350 nM (active) |
| CC(C)[C@H]1C(=O)N[C@H](CO)Cc2c[nH]c3cccc(c23)N1C | 130 | – |
| COc1cc([C@@H]2c3cc4c(cc3[C@@H](O)C3COC(=O)C32)OCO4)cc(OC)c1O (stereo partly drawn) | – | 52.6 nM (active) |
| CC(=O)O[C@@]12CO[C@H]1C[C@H](O)[C@@]1(C)C(=O)[C@H](O)C3=C(C)[C@@H](O)C[C@@](O)([C@@H](OC(=O)c4ccccc4)[C@@H]21)C3(C)C | – | 935 nM (active) |
| C[C@]12CC[C@H]3[C@@H](CCC4=CC(=O)CC[C@@]43C)[C@H]1CC[C@H]2OC(=O)CCC1CCCC1 | 111 | – |
| COc1ccc2c(c1)CN(C)CC2c1ccc(Cl)c(Cl)c1 (stereo not drawn) | – | 14800 nM (active) |
| O=C(NCC1CCOCC1)c1cnc(Nc2ccc(Cl)cc2Cl)nc1C(F)(F)F | – | 6620 nM (active) |
| CCNC(=O)C[C@@H]1N=C(c2ccc(Cl)cc2)c2cc(OC)ccc2-n2c(C)nnc21 | – | 296 nM (active) |
| Cc1ccccc1-n1c(Cn2cnc3c(N)ncnc32)nc2cccc(C)c2c1=O | – | 187 nM (active) |
| COc1ccc(N(C(=O)Oc2c(C)cccc2C)c2ccnc(Nc3ccc(N4CCN(C)CC4)cc3)n2)c(OC)c1 | – | 2960 nM (active) |
| CCNC(=O)CC1N=C(c2ccc(Cl)cc2)c2cc(OC)ccc2-n2c(C)nnc21 (stereo not drawn) | – | 16600 nM (active) |
| Cc1ccccc1-n1c(Cn2ncc3c(N)ncnc32)nc2cccc(C)c2c1=O | – | 166 nM (active) |
| C=CCON=C(C[C@H]1O[C@@H]2O[C@]3(C)CC[C@@H]4[C@H](C)CC[C@@H]([C@H]1C)[C@@]24OO3)[C@H]1O[C@@H]2O[C@]3(C)CC[C@H]4[C@H](C)CC[C@@H]([C@@H]1C)[C@@]24OO3 | – | 166 nM (active) |
| c1cc2c(cc1[C@H]1OC[C@H]3[C@H]1CO[C@H]3c1ccc3c(c1)OCO3)OCO2 | 110 | – |
| CC(C)(O)C(=O)Nc1ccc([N+](=O)[O-])c(C(F)(F)F)c1 | – | 8330 nM (active) |
| COc1ccc(C(=O)c2c(C)n(CCN3CCOCC3)c3cc(I)ccc23)cc1 | – | 6620 nM (active) |
| N#C[C@H](O[C@@H]1O[C@H](CO[C@@H]2O[C@H](CO)[C@H](O)[C@H](O)[C@H]2O)[C@H](O)[C@H](O)[C@H]1O)c1ccccc1 | – | 18700 nM (active) |
| CC[C@H]1C=CC=CC[C@@H](C)[C@H](O)[C@@](C)(O)C(=O)[C@@H](C)[C@H](O)[C@@H](C)C(=O)[C@@H](C)[C@H](O)[C@@H](C)C=CC(=O)O[C@@H]2[C@@H](C)[C@H](CC1)O[C@]1(CC[C@H](C)[C@H](C[C@@H](C)O)O1)[C@H]2C | – | 1 nM (active) |
| COC[C@H]1OC(=O)c2coc3c2[C@@]1(C)C1=C(C3=O)[C@@H]2CC[C@H](O)[C@@]2(C)C[C@@H]1OC(C)=O | – | 1870 nM (active) |

Assay: Quantitative High-Throughput drug screen in 47 multiple myeloma cell lines against the NCATS MIPE library collection: UTMC2_PLB cell viability assay (AID 1919868); also: nearly all actives have a fitted effect of over 55% in size
Conditions: CellTiter-Glo ATP luminescence, 48 h; viability (% of DMSO control): at 45.8 µM (top of the series)
Method in brief: as §1

| Structure (SMILES) | Potency | viability (% of DMSO control) [%] |
| --- | --- | --- |
| COc1cc([C@@H]2c3cc4c(cc3[C@@H](O)C3COC(=O)C32)OCO4)cc(OC)c1O (stereo partly drawn) | 46.9 nM (active) | – |
| C[C@]12CC[C@H]3[C@@H](CCC4=CC(=O)CC[C@@]43C)[C@H]1CC[C@H]2O | – | 117 |
| Cc1ccccc1-n1c(Cn2ncc3c(N)ncnc32)nc2cccc(C)c2c1=O | 74.3 nM (active) | – |
| C=CCON=C(C[C@H]1O[C@@H]2O[C@]3(C)CC[C@@H]4[C@H](C)CC[C@@H]([C@H]1C)[C@@]24OO3)[C@H]1O[C@@H]2O[C@]3(C)CC[C@H]4[C@H](C)CC[C@@H]([C@@H]1C)[C@@]24OO3 | 372 nM (active) | – |

Assay: Quantitative High-Throughput drug screen in 47 multiple myeloma cell lines against the NCATS MIPE library collection: PE2_PLB cell viability assay (AID 1919869); also: nearly all actives have a fitted effect of over 35% in size
Conditions: PE2_PLB myeloma cells viability, ATP luminescence, 48 h; series mostly up to 45.8 µM; viability (% of control): at the top concentration
Method in brief: as §1

| Structure (SMILES) | viability (% of control) [%] | Potency |
| --- | --- | --- |
| CC(=O)OCC1=C(C(=O)O)N2C(=O)[C@@H](N)[C@@H]2SC1 | 146 | – |
| Cc1c(C(=O)c2cccc3ccccc23)c2cccc3c2n1[C@H](CN1CCOCC1)CO3 | – | 23500 nM (active) |
| CCOC(=O)c1c(C(C#N)=CN)c2ccc(Cl)c(Cl)c2n1C | 88.8 | – |
| COC1=C[C@@H]2[C@@H]3Cc4ccc(OC)c(O)c4[C@]2(CCN3C)CC1=O | – | 9350 nM (active) |
| COc1cc([C@@H]2c3cc4c(cc3[C@@H](O)C3COC(=O)C32)OCO4)cc(OC)c1O (stereo partly drawn) | – | 52.6 nM (active) |
| C=C[C@@H]1CN2CCC1C[C@@H]2[C@@H](O)c1ccnc2ccccc12 (stereo partly drawn) | – | 23500 nM (active) |
| CCNC(=O)C[C@@H]1N=C(c2ccc(Cl)cc2)c2cc(OC)ccc2-n2c(C)nnc21 | – | 2960 nM (active) |
| Cc1ccccc1-n1c(Cn2cnc3c(N)ncnc32)nc2cccc(C)c2c1=O | – | 296 nM (active) |
| CN[C@@H]1Cc2cccc3[nH]c(=O)n(c23)C1 | 109 | – |
| O=C1CCC[C@@H]2[C@H]3CCCN4CCC[C@@H](CN12)[C@@H]34 | 89.2 | – |
| CC(C)N[C@@H]1CCn2c(=O)[nH]c3cccc(c32)[C@@H]1O | – | 4180 nM (active) |
| COc1ccc(N(C(=O)Oc2c(C)cccc2C)c2ccnc(Nc3ccc(N4CCN(C)CC4)cc3)n2)c(OC)c1 | – | 2640 nM (active) |
| C[C@]12Cc3cn[nH]c3C[C@@H]1CC[C@@H]1[C@H]2CC[C@@]2(C)[C@H]1CC[C@]2(C)O | 114 | – |
| C[C@]12CC[C@H]3[C@@H](CCC4=CC(=O)CC[C@@]43C)[C@H]1CC[C@H]2O | 112 | – |
| C[C@]12COC(=O)C[C@@H]1CC[C@@H]1[C@H]2CC[C@@]2(C)[C@H]1CC[C@]2(C)O | 114 | – |
| O=S(=O)(CC1CS1)c1ccc(Oc2ccccc2)cc1 (stereo not drawn) | – | 16600 nM (active) |
| C=CCON=C(C[C@H]1O[C@@H]2O[C@]3(C)CC[C@@H]4[C@H](C)CC[C@@H]([C@H]1C)[C@@]24OO3)[C@H]1O[C@@H]2O[C@]3(C)CC[C@H]4[C@H](C)CC[C@@H]([C@@H]1C)[C@@]24OO3 | – | 469 nM (active) |
| CC(C)(O)C(=O)Nc1ccc([N+](=O)[O-])c(C(F)(F)F)c1 | – | 9350 nM (active) |
| C[C@]12CC[C@@H]3[C@@H](CCC4=CC(=O)CC[C@@H]43)[C@@H]1CC[C@@H]2OC(=O)CCc1ccccc1 | 137 | – |
| Cc1nc(-c2ccc(-c3ccc(C(=O)N4CCc5cc6c(cc54)C4(CCN(C)CC4)CO6)cc3)c(C)c2)no1 | 115 | – |
| Clc1ccccc1C(c1ccccc1)(c1ccccc1)n1cccn1 | 114 | – |
| COc1ccc(C(=O)c2c(C)n(CCN3CCOCC3)c3cc(I)ccc23)cc1 | – | 13200 nM (active) |
| Cc1c(C(=O)Nc2cccc(C(F)(F)F)c2)cc(-c2ccccc2)n1CCCN1CCOCC1 | – | 14800 nM (active) |
| N#C[C@H](O[C@@H]1O[C@H](CO[C@@H]2O[C@H](CO)[C@H](O)[C@H](O)[C@H]2O)[C@H](O)[C@H](O)[C@H]1O)c1ccccc1 | – | 18700 nM (active) |
| CCOP(=O)(OCC)C(C)NC(=O)N(CCCl)N=O (stereo not drawn) | 121 | – |
| CC[C@H]1C=CC=CC[C@@H](C)[C@H](O)[C@@](C)(O)C(=O)[C@@H](C)[C@H](O)[C@@H](C)C(=O)[C@@H](C)[C@H](O)[C@@H](C)C=CC(=O)O[C@@H]2[C@@H](C)[C@H](CC1)O[C@]1(CC[C@H](C)[C@H](C[C@@H](C)O)O1)[C@H]2C | – | 9350 nM (active) |
| COC[C@H]1OC(=O)c2coc3c2[C@@]1(C)C1=C(C3=O)[C@@H]2CC[C@H](O)[C@@]2(C)C[C@@H]1OC(C)=O | – | 743 nM (active) |
